Compounds without any hit were thinned out: in the full panel of roughly 83,000, 20% have a hit.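 Assay: single dose, 48 h. Readout: percent growth (0 = no net growth; negative = cell death). Active: <10.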 A number with no mark means an inactive call.

In the first test the test system is TK-10 renal. Briefly: NCI-60 one-dose screen, 48 h (100 = growth as untreated, 0 = no growth, -100 = all killed). The following applies: 10 µM unless noted.
Turning to `CCC(/C=C\C(C)=O)CC`, the growth is 102%.
On the same count and under the same terms, the figure for `CCOC(=O)CO` is 109%.
Still for that read-out and setting: the figure for `Cc1cc(=O)n(Nc2ccccc2)c(O)c1C#N` is 104%; for `COc1ccc2c(Cl)cc(NC(=O)Nc3c(C)cccc3C)nc2c1` it is 35%.
Still for that read-out and setting: the figure for `O=Cc1ccc(F)cc1` is 113%.
Take `O=C(O)c1ccc([N+](=O)[O-])cc1S(=O)(=O)O`: the growth was 99.3%.
Still for that read-out and setting: the figure for `C=CCC(OC(C)=O)c1ccc(C(C)C)cc1` (stereo not given) is 96.4%; for `CCOc1ccc(C(=O)NCC(C)C)cc1` it is 97.8%.
On the same count and under the same terms, the figure for `Cc1cc(NC(=O)c2ccccc2)c(Cl)cc1N` is 141%.
Take `CC(=O)c1cccc(N(C)S(=O)(=O)c2ccc(C)cc2)c1`: the growth is 90.4%.
The same measure, in the same setting: the figure for `CC(=O)c1cc(O)ccc1O` is 93.6%; for `Cc1nc(O)cc(=O)[nH]1` it is 107%; for `CCOc1ccccc1NC(=O)CCl` it is 94.5%.
As for `Cc1ccc(S(=O)(=O)CCCl)cc1`, the growth is 97.4%.
On the same count and under the same terms, the figure for `CC(CCC#N)(CCC#N)C(=O)c1ccccc1` is 106%.
Take `Cc1cc(CO)c(O)c(CO)c1`: the growth is 97.1%.
On the same count and under the same terms, the figure for `O=Cc1ccc(Cl)c(Cl)c1` is 98%.
As to `Nc1cccc2cccc(O)c12`, the growth is 83.7%.
The same measure, in the same setting: the figure for `Cc1cccc2ccccc12` is 103%; for `NC(=O)OCCO` it is 98.8%.
The same measure, in the same setting: the figure for `CCOC(=O)C(CCC#N)(CCC#N)C(=O)OCC` is 102%.
As for `N#CCCN1C(=O)CCC1C(=O)O` (stereo not given), the growth is 103%.
Same read-out and setting: the figure for `COC(=O)c1cccc([N+](=O)[O-])c1` is 101%; for `CC(=O)c1cccc(NS(=O)(=O)c2ccc(C)cc2)c1` it is 90.3%; for `C=COC(=O)C(C)(C)C` it is 98.6%.
On the same count and under the same terms, the figure for `CSc1nc2[nH]ncc2c(=O)[nH]1` is 104%.
In the case of `CC(=O)c1ccc(C)cc1`, the growth was 105%.
Same read-out and setting: the figure for `O=c1[nH]c(=O)c2cc(Cl)cc(Cl)c2[nH]1` is 97.6%; for `O=[N+]([O-])c1c(Cl)ncnc1Cl` it is 107%.
The same measure, in the same setting: the figure for `O=C1NCC2CCCC1C2` (stereo not given) is 101%; for `OC(CBr)CCBr` (stereo not given) it is 131%.

The test system of the next test is ACHN renal. The description is as above. The settings on record: 10 µM unless noted.
Take `CCC(/C=C\C(C)=O)CC`: the growth is 102%.
Same read-out and setting: the figure for `CCOC(=O)CO` is 109%; for `Cc1cc(=O)n(Nc2ccccc2)c(O)c1C#N` it is 104%; for `CN(C)c1ccc(O)c2c1CC1CC3C(N(C)C)C(=O)C(C(N)=O)=C(O)C3(O)C(=O)C1=C2O` (stereo not given) it is 35.5%.
On to `CC(=O)c1cccs1`, for which the growth was 102%.
Same read-out and setting: the figure for `O=Cc1ccc(F)cc1` is 95.6%.
Take `O=C(O)c1ccc([N+](=O)[O-])cc1S(=O)(=O)O`: the growth was 106%.
Same read-out and setting: the figure for `C=CCC(OC(C)=O)c1ccc(C(C)C)cc1` (stereo not given) is 108%; for `CCOc1ccc(C(=O)NCC(C)C)cc1` it is 107%.
Consider `Cc1ccc(NC(=O)c2ccccc2Cl)cc1`, for which the growth was 103%.
On the same count and under the same terms, the figure for `Cc1cc(NC(=O)c2ccccc2)c(Cl)cc1N` is 98.8%; for `CCCCNC(=O)c1ccc(OCC)cc1` it is 109%; for `CC(=O)c1cccc(N(C)S(=O)(=O)c2ccc(C)cc2)c1` it is 107%.
Same read-out and setting: the figure for `CC(=O)c1cc(O)ccc1O` is 110%; for `Cc1nc(O)cc(=O)[nH]1` it is 107%.
Same read-out and setting: the figure for `CCOc1ccccc1NC(=O)CCl` is 108%; for `Cc1ccc(S(=O)(=O)CCCl)cc1` it is 98.2%.
In the case of `CC(CCC#N)(CCC#N)C(=O)c1ccccc1`, the growth was 114%.
On the same count and under the same terms, the figure for `Cc1cc(CO)c(O)c(CO)c1` is 103%; for `O=Cc1ccc(Cl)c(Cl)c1` it is 103%; for `CCN(C(C)=O)c1ccc([N+](=O)[O-])cc1` it is 113%.
Same read-out and setting: the figure for `Nc1cccc2cccc(O)c12` is 80%; for `Cc1cccc2ccccc12` it is 99.7%.
With `NC(=O)OCCO`, the growth was 113%.
On the same count and under the same terms, the figure for `CCOC(=O)C(CCC#N)(CCC#N)C(=O)OCC` is 109%; for `N#CCCN1C(=O)CCC1C(=O)O` (stereo not given) it is 101%; for `COC(=O)c1cccc([N+](=O)[O-])c1` it is 109%.
For the molecule `O=C(CC(CC(=O)c1ccccc1)c1ccccn1)c1ccccc1`, the growth was 97.8%.
`CC(=O)c1cccc(NS(=O)(=O)c2ccc(C)cc2)c1`: the growth was 106%.
The same measure, in the same setting: the figure for `C=COC(=O)C(C)(C)C` is 108%.
Same read-out and setting: the figure for `CSc1nc2[nH]ncc2c(=O)[nH]1` is 110%; for `CC(=O)c1ccc(C)cc1` it is 109%.
The same measure, in the same setting: the figure for `O=c1[nH]c(=O)c2cc(Cl)cc(Cl)c2[nH]1` is 103%.
With `O=[N+]([O-])c1c(Cl)ncnc1Cl`, the growth was 94.8%.
